Activity calls are given as the source filed them. How the source made its calls: active means hit-call score of the fitted dose curve at least 0.9, where 1 is the maximum; inactive means score below 0.9.
What was measured:
[1] = BSK_hDFCGF_SRB: Viability Assessment in the BioMAP Diversity Plus: hDFCGF Assay (AID 2283061); conditions: primary human foreskin fibroblasts;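 further: cells exposed to compound for 24 h before the read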
How it was run: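 Viability was read as total protein: after 10% TCA fixation, wells were stained with 0.1% sulforhodamine B and read at 560 nm. Primary human foreskin fibroblasts were dosed for 24 h, with bidirectional fitting versus DMSO.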

[2] = read-out: TIMP metallopeptidase inhibitor 1 (TIMP1), TIMP1 (gene 7076); assay: BSK_hDFCGF_TIMP1: BioMAP Diversity Plus: hDFCGF Assay for TIMP metallopeptidase inhibitor 1 (TIMP1) Biomarker Activity (AID 2283062); conditions: primary human foreskin fibroblasts; actives raise or lower the signal
How it was run: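 TIMP-1 measured by ELISA 24 h after chemical dosing of primary human skin fibroblasts, with gain or loss fitted relative to DMSO. Parallel SRB staining (560 nm) monitored overt cytotoxicity.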

[3] = read-out: Monokine induced gamma interferon (MIG), CXCL9 (gene 4283); assay: BSK_hDFCGF_MIG: BioMAP Diversity Plus: hDFCGF Assay for Monokine induced gamma interferon (MIG) Biomarker Activity (AID 2283063); conditions: primary human foreskin fibroblasts; actives raise or lower the signal
How it was run: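 Human primary foreskin fibroblasts in the hDFCGF system, exposed to test chemical for 24 h; MIG measured by ELISA. Bidirectional curve fitting against DMSO negative control as activity baseline.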

[4] = read-out: Matrix Metallopeptidase 1 (MMP1), MMP1 (gene 4312); assay: BSK_hDFCGF_MMP1: BioMAP Diversity Plus: hDFCGF Assay for Matrix Metallopeptidase 1 (MMP1) Biomarker Activity (AID 2283064); conditions: primary human foreskin fibroblasts; actives raise or lower the signal
How it was run: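 MMP1 levels quantified by ELISA 24 h after dosing human dermal fibroblast cultures, with parallel SRB total-protein staining for overt cytotoxicity. Data fitted in both directions against DMSO baseline.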

[5] = read-out: Vascular cell adhesion molecule 1 (VCAM1), VCAM1 (gene 7412); assay: BSK_hDFCGF_VCAM1: BioMAP Diversity Plus: hDFCGF Assay for Vascular cell adhesion molecule 1 (VCAM1) Biomarker Activity (AID 2283065); conditions: primary human foreskin fibroblasts; actives raise or lower the signal;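 on AC50: VCAM-1 protein level quantified by ELISA after 24 h chemical exposure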
How it was run: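 ELISA readout of VCAM-1 on human dermal fibroblast primary cultures, 24 h after chemical exposure. Gain or loss of signal fitted in both directions against DMSO baseline.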

[6] = read-out: Plasminogen activator inhibitor-1 (PAI1), SERPINE1 (gene 5054); assay: BSK_hDFCGF_PAI1: BioMAP Diversity Plus: hDFCGF Assay for Plasminogen activator inhibitor-1 (PAI1) Biomarker Activity (AID 2283066); conditions: primary human foreskin fibroblasts; actives raise or lower the signal
How it was run: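 Human skin fibroblast cultures receive chemical for 24 h before PAI-1 is measured by ELISA; signal changes are fitted bidirectionally against DMSO-treated wells.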

[7] = read-out: Intercellular Adhesion Molecule 1 (ICAM1), ICAM1 (gene 3383); assay: BSK_KF3CT_ICAM1: BioMAP Diversity Plus: KF3CT Assay for Intercellular Adhesion Molecule 1 (ICAM1) Biomarker Activity (AID 2283067); conditions: primary human keratinocytes with fibroblasts; actives raise or lower the signal
How it was run: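 Cell-surface ICAM-1 was measured by ELISA 24 h after dosing primary human skin keratinocytes co-cultured with fibroblasts. Parallel SRB staining tracked overt cytotoxicity. Gain or loss of signal was fitted relative to DMSO.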

[8] = read-out: Interferon-gamma inducible Protein 10 (IP10), CXCL10 (gene 3627); assay: BSK_KF3CT_IP10: BioMAP Diversity Plus: KF3CT Assay for Interferon-gamma inducible Protein 10 (IP10) Biomarker Activity (AID 2283068); conditions: primary human keratinocytes with fibroblasts; actives raise or lower the signal
How it was run: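 KF3CT co-culture (keratinocytes + foreskin fibroblasts), 24 h compound, IP-10 by ELISA; bidirectional fit vs DMSO baseline.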

[9] = BSK_KF3CT_SRB: Viability Assessment in the BioMAP Diversity Plus: KF3CT Assay (AID 2283069); conditions: primary human keratinocytes with fibroblasts;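 further: total protein by sulforhodamine B staining as a cytotoxicity measure; read 24 h after compound addition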
How it was run: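 Cytotoxicity was gauged by SRB staining (0.1% SRB, 10% TCA fixation, 560 nm) of parallel cultures at 24 h. The cells were primary human skin keratinocytes co-cultured with fibroblasts, and activity was fitted in both directions against DMSO.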

[10] = read-out: Interleukin-1 alpha (IL1a), IL1A (gene 3552); assay: BSK_KF3CT_IL1a: BioMAP Diversity Plus: KF3CT Assay for Interleukin-1 alpha (IL1a) Biomarker Activity (AID 2283070); conditions: primary human keratinocytes with fibroblasts; actives raise or lower the signal
How it was run: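 IL-1a was detected by ELISA 24 h after chemical treatment of a co-culture of human skin keratinocytes and foreskin fibroblasts. Gain or loss of signal was fitted against the DMSO baseline.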

[11] = read-out: TIMP metallopeptidase inhibitor 2 (TIMP2), TIMP2 (gene 7077); assay: BSK_KF3CT_TIMP2: BioMAP Diversity Plus: KF3CT Assay for TIMP metallopeptidase inhibitor 2 (TIMP2) Biomarker Activity (AID 2283071); conditions: primary human keratinocytes with fibroblasts; actives raise or lower the signal
How it was run: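 Measurements come from ELISA detection of TIMP-2 at 24 hours in a dosed human keratinocyte and foreskin fibroblast co-culture. DMSO serves as negative control and baseline.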

[12] = read-out: Transforming growth factor beta 1 (TGFb1), TGFB1 (gene 7040); assay: BSK_KF3CT_TGFb1: BioMAP Diversity Plus: KF3CT Assay for Transforming growth factor beta 1 (TGFb1) Biomarker Activity (AID 2283072); conditions: primary human keratinocytes with fibroblasts; actives raise or lower the signal
How it was run: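 TGF-b1 ELISA on a 24 h dosed co-culture of human keratinocytes and foreskin fibroblasts; cytotoxicity tracked in parallel cultures by SRB staining.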

[13] = read-out: C-C motif chemokine 2 (Homo sapiens) (UniProt P13500); assay: BSK_KF3CT_MCP1: BioMAP Diversity Plus: KF3CT Assay for Monocyte Chemoattractant Protein 1 (MCP1/CCL2) Biomarker Activity (AID 2283073); conditions: primary human keratinocytes with fibroblasts; actives raise or lower the signal
How it was run: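 ELISA read-out of MCP-1, 24 h post-dose, in primary human skin keratinocytes co-cultured with fibroblasts. Parallel SRB staining monitors cytotoxicity; changes fitted both directions relative to DMSO.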

[14] = read-out: Matrix Metallopeptidase 9 (MMP9), MMP9 (gene 4318); assay: BSK_KF3CT_MMP9: BioMAP Diversity Plus: KF3CT Assay for Matrix Metallopeptidase 9 (MMP9) Biomarker Activity (AID 2283074); conditions: primary human keratinocytes with fibroblasts; actives raise or lower the signal;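 on AC50: MMP9 protein level quantified by ELISA in the co-culture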
How it was run: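 MMP-9 quantified by ELISA after 24 h chemical treatment of primary human skin keratinocyte/fibroblast co-cultures; gain or loss fitted against DMSO, with parallel SRB staining (0.1% SRB, 560 nm) for overt cytotoxicity.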

[15] = read-out: urokinase plasminogen activator (uPA), PLAU (gene 5328); assay: BSK_KF3CT_uPA: BioMAP Diversity Plus: KF3CT Assay for urokinase plasminogen activator (uPA) Biomarker Activity (AID 2283075); conditions: primary human keratinocytes with fibroblasts; actives raise or lower the signal
How it was run: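 ELISA read-out of uPA 24 h after dosing human skin keratinocytes co-cultured with foreskin fibroblasts. Signal change fitted both ways relative to DMSO; sulforhodamine B on parallel cultures marks overt cytotoxicity.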

CD40, CD40 (gene 958) = assay: BSK_LPS_CD40: BioMAP Diversity Plus: LPS Assay for CD40 Biomarker Activity (AID 2283076); conditions: primary human HUVEC with PBMC; actives raise or lower the signal
How it was run: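 In the LPS system of human endothelial cells with peripheral blood mononuclear cells, CD40 levels were read by ELISA 24 h post-treatment. Signal changes in either direction were fitted against the DMSO baseline, with parallel SRB protein staining.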

[16] = read-out: E-selectin (Homo sapiens) (UniProt P16581); assay: BSK_LPS_Eselectin: BioMAP Diversity Plus: LPS Assay for Eselectin Biomarker Activity (AID 2283077); conditions: primary human HUVEC with PBMC; actives raise or lower the signal
How it was run: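 E-selectin ELISA on LPS-stimulated endothelial cell/PBMC co-cultures, read 24 h post-treatment; gains and losses fitted against DMSO. Parallel SRB staining (0.1% SRB after 10% TCA fixation, 560 nm) flags overt cytotoxicity.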

[17] = read-out: Interleukin-8 (IL8), CXCL8 (gene 3576); assay: BSK_LPS_IL8: BioMAP Diversity Plus: LPS Assay for Interleukin-8 (IL8) Biomarker Activity (AID 2283078); conditions: primary human HUVEC with PBMC; actives raise or lower the signal
How it was run: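 ELISA read-out of IL-8 after 24 h chemical treatment of LPS-activated endothelial/PBMC human primary co-cultures. Changes either up or down relative to DMSO; overt cytotoxicity checked by sulforhodamine B staining in parallel wells.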

[18] = BSK_LPS_SRB: Viability Assessment in the BioMAP Diversity Plus: LPS Assay (AID 2283079); conditions: primary human HUVEC with PBMC;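 further: total protein by sulforhodamine B absorbance as a cytotoxicity measure; measured one day after compound addition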
How it was run: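 SRB viability endpoint: cells fixed with 10% TCA, stained with 0.1% SRB, read at 560 nm, 24 h post-dose. HUVEC/PBMC co-culture; signal change in either direction scored relative to DMSO.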

[19] = read-out: Interleukin-1 alpha (IL1a), IL1A (gene 3552); assay: BSK_LPS_IL1a: BioMAP Diversity Plus: LPS Assay for Interleukin-1 alpha (IL1a) Biomarker Activity (AID 2283080); conditions: primary human HUVEC with PBMC; actives raise or lower the signal
How it was run: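 Readout is IL-1a level by ELISA, 24 h post-dose, fitted as gain or loss relative to DMSO. System: LPS-activated human primary co-culture of vascular endothelium and peripheral blood mononuclear cells, with parallel SRB total-protein cytotoxicity.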

Measured: AC50

Chain of E-selectin (Homo sapiens) (P16581 whole entry, looked up): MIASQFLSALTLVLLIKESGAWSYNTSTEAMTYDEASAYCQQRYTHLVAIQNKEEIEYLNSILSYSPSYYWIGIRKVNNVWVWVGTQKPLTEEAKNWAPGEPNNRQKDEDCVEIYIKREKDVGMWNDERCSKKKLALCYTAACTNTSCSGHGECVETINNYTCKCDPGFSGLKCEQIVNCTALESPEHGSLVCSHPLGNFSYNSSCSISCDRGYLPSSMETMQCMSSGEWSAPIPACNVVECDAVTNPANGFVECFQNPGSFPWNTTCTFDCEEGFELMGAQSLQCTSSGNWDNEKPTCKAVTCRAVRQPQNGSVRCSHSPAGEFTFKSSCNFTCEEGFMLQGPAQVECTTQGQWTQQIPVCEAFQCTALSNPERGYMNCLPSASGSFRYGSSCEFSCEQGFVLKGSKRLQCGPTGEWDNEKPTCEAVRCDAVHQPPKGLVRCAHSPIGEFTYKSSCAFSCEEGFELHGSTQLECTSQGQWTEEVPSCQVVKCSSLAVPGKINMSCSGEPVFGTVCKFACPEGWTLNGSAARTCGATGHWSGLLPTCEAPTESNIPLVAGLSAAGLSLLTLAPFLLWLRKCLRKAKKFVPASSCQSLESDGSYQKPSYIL

CCCCOC(=O)c1ccccc1
inactive: [1] | [2] | [3] | [4] | [5] | [6] | [7] | [8] | [9] | [10] | [11] | [12] | [13] | [14] | [15] | CD40, CD40 (gene 958) | [16] | [17] | [18] | [19]

O=S1(=O)CCCO1
inactive: [1] | [2] | [3] | [4] | [5] | [6] | [7] | [8] | [9] | [10] | [11] | [12] | [13] | [14] | [15] | CD40, CD40 (gene 958) | [16] | [17] | [18] | [19]

O=c1[nH]cnc2c1ncn2[C@H]1CC[C@@H](CO)O1
inactive: [1] | [2] | [3] | [4] | [5] | [6] | [7] | [8] | [9] | [10] | [11] | [12] | [13] | [14] | [15] | CD40, CD40 (gene 958) | [16] | [17] | [18] | [19]

Cc1nc(-c2ccccn2)ncc1C(=O)Nn1cc(C)c2cc(F)ccc21
inactive: [1] | [2] | [3] | [4] | [5] | [6] | [7] | [8] | [9] | [10] | [11] | [12] | [13] | [14] | [15] | CD40, CD40 (gene 958) | [16] | [17] | [18] | [19]

O=C(O)[C@H](O)[C@@H](O)C(=O)O
inactive: [1] | [2] | [3] | [5] | [6] | [7] | [8] | [9] | [10] | [11] | [12] | [13] | [14] | [15] | CD40, CD40 (gene 958) | [16] | [17] | [18] | [19]

CCc1ccc(O)c(C(C)(C)C)c1
active: [1] 36.2 µM | [2] 31.1 µM | [3] 32.6 µM | [4] 31.8 µM | [5] 30.4 µM | [6] 28.1 µM | [7] 31.2 µM | [8] 36.8 µM | [9] 35.7 µM | [10] 30.5 µM | [11] 36.5 µM | [12] 33.5 µM | [13] 36.8 µM | [14] 34.7 µM | [15] 35.3 µM | [18] 32 µM
inactive: CD40, CD40 (gene 958) | [16] | [17] | [19]
